# From PubChem
# In the library only some 3.1% were active in any assay of this set; here they are far more common.
# Env fusion inh – inhibitors of HIV-1 Env-driven cell-cell fusion, primary screen, HeLa-JRFL effector, CEM21 target cells, luciferase. AID 651610, 2012. 360,000 tested, 1.1% active. inhibition, % at 12.3 µM;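 active = mean replicate inhibition score of at least 50 and every replicate individually at or above 50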;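 note: 0% = plate neutral controls and 100% = maraviroc near 300 nM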
# INS-1E GSIS act – GLuc luminescence reporter in INS-1E cells, primary screen for activators of glucose-dependent secretion of insulin; INS-1E GLuc reporter insulin secretion, 2-3 h; 370,000 tested, 0.61% active; AID 743287, 2014; activation, % at 16.6 µM;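 active = lowest replicate activation of at least 40%, so every replicate reaches that level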;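 note: 0% = median of neutral control wells and 100% = median of IBMX positive control wells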
# miR122 inh – miR-122 Renilla sensor signal increase in Huh7, primary screen, miR-122 inhibitor project, cell-based, single point, plate reader | activation (reporter increase), % at 12.5 µM | Huh7 miR-122 Renilla luciferase sensor, 48 h; neutral wells = 0, positive control = 100 | AID 602342, 2012 | 340,000 tested, 0.3% active;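 active = mean replicate activation score at least 90 and every replicate individually at or above 90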;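 note: higher luciferase means less miR-122 activity so hits act as miR-122 inhibitors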
# EWS-Fli inh – EWS/Fli-driven NR0B1 reporter inhibitors, primary screen, A673 cells, NR0B1 luciferase, luminescence, MLPCN library | 350,000 tested, 0.67% active | viability-normalised | inhibition, % at 12.6 µM;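 active = mean inhibition of at least 50% after viability correction, with every replicate also passing that limit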;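 note: firefly luciferase signal divided by Alamar Blue viability fluorescence both relative to DMSO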
# C2C12 statin – suppressors of statin myotoxicity in C2C12 myotubes, primary screen, cell-based, single point, plate reader | C2C12 myotubes + simvastatin, ATP luminescence, 48 h; scaled: DMSO 0, geranylgeraniol control 100 | AID 602340, 2012 | 330,000 tested, 0.78% active | rescue of ATP level, % at 7.49 µM;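 active = mean ATP rescue above about 67%, or every replicate alone reaching that limit, limit read from the data, passing the limit was not always enough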;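 note: myotubes were challenged with 10 µM simvastatin during compound exposure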
# PAX8 reporter – inhibitors of PAX8-driven TPO luciferase reporter, primary screen, RMG-I cells, single concentration; SteadyGlo, 24 h; inhibition, % at 12.6 µM; 360,000 tested, 1.2% active; AID 652154, 2013;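 active = mean replicate inhibition at least 60% with every replicate also reaching 60%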;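 note: luciferase light reporting Pax8 driven TPO promoter activity; plate controls were median of neutral control wells for no effect and mitoxantrone controls for full effect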
# * = called active by the depositor; ? = inconclusive; . = no result shown; + = active, no number; ! = not active in a repeat; [ ] = remark or other dose.
SMILES,Env fusion inh,INS-1E GSIS act,miR122 inh,EWS-Fli inh,C2C12 statin,PAX8 reporter
N#C[C@@H]1[C@H](c2ccc(-c3ccccc3F)cc2)[C@@H](CO)N1C(=O)Cc1ccccc1,58*[16.7 µM],-17,.,19,17,103*
Cc1noc(C)c1NC(=O)N(C)C[C@@H]1Oc2ccc(NS(C)(=O)=O)cc2CC(=O)N([C@@H](C)CO)C[C@H]1C,-4[16.7 µM],11,4[16.7 µM],0,-18,9
CCOc1ccccc1CN1[C@@H](c2ccc(OC)cc2)CC(C(=O)OC)(C(=O)OC)[C@H]1c1ccccc1,61*,29,.,-13,.,-10
Cc1noc(C)c1S(=O)(=O)N(C)C[C@@H]1OCCCC[C@@H](C)Oc2ccc(NS(=O)(=O)c3ccc(Cl)cc3)cc2C(=O)N([C@H](C)CO)C[C@@H]1C,-24[16.7 µM],11,3[16.7 µM],1,.,-5
C[C@H]1CN([C@@H](C)CO)C(=O)c2cc(NC(=O)c3ccncc3)ccc2O[C@H]1CN(C)C,.,16,-3[16.7 µM],0,-11,10
O=C(NCC[C@@H]1CC[C@@H](NS(=O)(=O)c2cccc(F)c2)[C@H](CO)O1)C1CCOCC1,-6[16.7 µM],2,.,1,2,.
COc1ccc(NS(=O)(=O)c2cccc(NC(=O)c3ccc(Cl)nc3)c2)cc1,26,-27,.,11,.,49
CC(=O)NS(=O)(=O)c1cccnc1Nc1cccc(Cl)c1,.,.,3,.,8,.
Cc1cccc(NC(=O)c2cc(S(=O)(=O)NCc3ccco3)ccc2F)c1C,-102,6,34,.,79*,.
COc1ccc(-c2ccc(SC)nn2)cc1,16,26,-7,58*,-71,-10
CSC1=C(C#N)C(c2ccccc2Cl)C2=C(N1)c1ccccc1C2=O (configuration not stated),37,.,-1,.,14,.
COc1cc(C2c3[nH]c4ccccc4c3CC3COC(=O)N32)cc(OC)c1O (configuration not stated),-108,-10,12,64*,.,.
C[C@@H]1CCCCO[C@@H](CN(C)Cc2ccc3c(c2)OCO3)[C@@H](C)CN([C@H](C)CO)C(=O)c2cc(NC(=O)Nc3ccc(F)cc3)ccc2O1,4[16.7 µM],-25,-5[16.7 µM],-11,-11,16
O=C(Nc1ccccc1)C1Cc2c(-c3ccccc3Oc3ccccc3)ccnc2O1 (configuration not stated),11,-12,-4,6,5,13
O=C(NCc1ccco1)c1ccc(Cn2c(=O)c3sccc3n(Cc3cccc(F)c3)c2=O)cc1,90*,-4,-3,8,-5,-1
COc1ccc2c3c(n(C)c2c1)[C@H](CO)N(C(=O)NC1CCCC1)CC31CCN(C)CC1,.,23,.,6,.,-6
N#Cc1c(Cl)nsc1NC(=O)c1ccccc1,60*,-26,.,1,.,42
Cc1ccccc1-c1ccc(C2[C@@H]3CN(C(=O)NC4CCCCC4)C[C@H]2N3)cc1 (some centres not stated),.,14,.,-2,.,37
CCC(C)(C)NC(=O)CN(Cc1cccs1)C(=O)CNS(=O)(=O)c1ccc(C)cc1,10,.,-4,.,83*,1
C[C@H]1CN([C@@H](C)CO)S(=O)(=O)c2ccc(C#CC3(O)CCCC3)cc2O[C@H]1CN(C)C(=O)Cc1ccccc1,-46[16.7 µM],11,-1[16.7 µM],7,-30,.
Cc1cc(Cl)n2c(nc3cc(F)c(F)cc32)c1C#N,-292,7,.,58*,.,74*
CCOC(=O)N1CCN(C(=O)c2ccc3c(=O)n(CCC4=CCCCC4)c(=S)[nH]c3c2)CC1,.,.,-6,.,94*,.
Cc1nc(N)c(C#N)c(-c2cccnc2)c1C,?,48*,-11,.,12,-21
CCN(CC)S(=O)(=O)c1cc(NC(=O)C(=O)c2c(-c3ccccc3)cc3ccccn23)ccc1C,77*,.,21,.,-17,.
CCOc1ccc(C)cc1S(=O)(=O)n1cnc2ccccc21,11,-3,37,59*,-38,-2
SMILES,Env fusion inh,INS-1E GSIS act,miR122 inh,EWS-Fli inh,C2C12 statin,PAX8 reporter
C[C@H]1CN([C@@H](C)CO)C(=O)Cc2cc(NC(=O)CCC(F)(F)F)ccc2O[C@H]1CN(C)S(=O)(=O)c1ccc(F)cc1,.,2,0[16.7 µM],57*!,-55,13
COc1ccc(S(=O)(=O)Nc2ccccc2OC)cc1N=Nc1c(O)[nH]c(=S)[nH]c1=O,-9,99*,3,10,-1,37
CCCCn1nc2cc(C(=O)NCc3ccc(C(F)(F)F)cc3C(F)(F)F)ccc2c1OCC,-54,7,1,-1,83*,-20
c1ccc(-c2csc3ncnc(NCCN4CCOCC4)c23)cc1,78*,32,-3,.,.,8
C[C@@H]1CN([C@H](C)CO)C(=O)c2cc(C#CC3CCCCC3)cnc2O[C@@H]1CN(C)Cc1ccncc1,7[16.7 µM],-20,2[16.7 µM],-30,12,.
C[C@@H]1CCCCO[C@H](CN(C)S(=O)(=O)c2cccs2)[C@@H](C)CN([C@@H](C)CO)C(=O)c2cc(NS(=O)(=O)c3ccccc3)ccc2O1,-42[16.7 µM],-1,37[16.7 µM],0,.,-2
O=C(CC(NC(=O)c1ccccc1)c1ccccc1)NCc1ccccc1 (configuration not stated),5,-1,.,4,10,-3
C[C@@H]1CN([C@@H](C)CO)C(=O)c2cccc(NS(=O)(=O)c3ccc(Cl)cc3)c2O[C@@H]1CN(C)C(=O)Nc1ccc(C(F)(F)F)cc1,.,-21,.,.,.,.
CCCNC(=O)Nc1ccc2c(c1)C(=O)N(C)C[C@H](OC)[C@@H](C)CN(Cc1ccc(-c3ccccn3)cc1)[C@H](C)CO2,-78[16.7 µM],-39,.,16,9,.
COc1ccc(OCCNC(=O)/C=C/c2ccc([N+](=O)[O-])cc2)cc1,9,-13,5,3,.,107*
COC(=O)[C@@]12C[C@@H](CC(=O)N3CCN(C(=O)c4ccco4)CC3)C(=O)N(Cc3ccc4c(c3)OCO4)C1=CCC(C)(C)C2,16,-48,.,-1,.,-10
Cc1ccc(Cl)cc1NC(=O)COC(=O)CC1CC2CCC1C2 (configuration not stated),-43,.,-7,.,112*,-18
COc1ccc([C@H]2C[C@H](O)[C@@H](n3cc(-c4ccc(F)cc4)nn3)CN2Cc2cccs2)cc1,8,5,3,56*,-32,?
C[C@@H]1CN([C@H](C)CO)C(=O)c2cc(NS(=O)(=O)c3ccc(F)cc3)ccc2O[C@@H]1CN(C)Cc1ccc(-c2ccccc2)cc1,.,1,5[16.7 µM],11,?,.
